This is an account of results in PubChem BioAssay (Tox21).

Molecules are shown by their SMILES. Active and inactive are the calls of the source. Calls come from the whole dose curve; as a rule, active = well fitted curve in the direction sought with a large enough effect in the repeat runs; inconclusive = weak or mixed curves; inactive = flat fitted curve, though single readings scatter.
% is set by controls: 0 for no effect and ±100 for the full control effect.

The assay in a line: qHTS assay to test for compound auto fluorescence at 460 nm (blue) in HepG2 cells (AID 720687). The note with it: autofluorescence 405/460 nm, 1 h; series mostly up to 91.3 µM. The text has this: U.S. Tox21 Program National Center for Advancing Translational Sciences [NCATS] NIH Chemical Genomics Center [NCGC] U.S. Environmental Protection Agency [EPA] National Institutes of Environmental Health Sciences [NIEHS] National Toxicology Program [NTP] U.S. Food and Drug Administration [FDA] Tox21 Assay Overview: Compound auto fluorescence often interferes with screening of the compound library against various biological targets and signaling pathways. Some of these compounds may have fluorophoric properties. Such properties may interfere with the assay outputs resulting in false positives and/or negatives. To decrease such complications and ensure the compound activities are relevant in terms of biological response, the Tox21 10K compound library was screened for auto fluorescence. From the fluorophores used as reporter signals in our screening assays, the auto fluorescence equivalencies of compounds against three fluorophores have been evaluated: Triamterene, Fluorescein and Rose Bengal sodium for blue, green and red fluorescence, respectively. The fluorescence intensities were measured using Excitation/Emission wavelengths at 405/460nm, 485/535nm and 540/590nm for blue, green and red labels, respectively. This assay includes the blue fluorescence data.
Tox21 Assay Protocol Summary: 2,000 HepG2 cells in 5 uL of culture medium (MEM containing 10% FBS) per well were dispensed into black wall/clear bottom 1536-well plates using a Multidrop Combi Dispenser (ThermoFisher Scientific, Waltham, MA). The assay plates were incubated overnight at 37 C to allow cell attachment to the well bottom, followed by the transfer of 23 nL compound or DMSO vehicle by a pintool work station (Kalypsys , San Diego, CA). After the assay plates were incubated for 1 hr at 37 C and 5% CO2, fluorescence intensities in the assay plates were measured by an Envision (PerkinElmer, Shelton, CT) plate reader using three labels for measuring blue, green and red fluorescence at […] 460, 535 and 590 nm respectively.
For `O=C(OCC1(COC(=O)c2cccnc2)CCCC(COC(=O)c2cccnc2)(COC(=O)c2cccnc2)C1O)c1cccnc1`, the outcome was inactive.
Take `Nc1ncnc(Nc2ccccc2)n1`: the call was inactive.
`O=C(O)Cc1ccc(Cl)cc1Cl`: the outcome was inactive.
As for `O=C1c2ccccc2C(=O)c2cc(S(=O)(=O)O)ccc21`, the compound was called inactive.
As to `CC(CO)c1ccccc1` (stereo not given), the compound was classed as inactive.
In the case of `CC(C)=O`, the compound was classed as inactive.
For `CCOC(=O)c1ccc(OC(=O)CCCCCN=C(N)N)cc1`, the fluorescence, % of fluorescent control was 0.0159% [at 18.6 µM] (inactive).
`N#Cc1ccc(C(=O)O)cc1`: the outcome was inactive.
For `COc1ccc(Br)c(C)c1`, the outcome was inactive.
Turning to `NCCN1CCOCC1`, the outcome was inactive.
On the same count and under the same terms, as for `Oc1cn2c(n1)Nc1ccc(Cl)c(Cl)c1C2`, the entry is “inactive”; as for `CCCCCCCCSCC`, “inactive”; as for `CC(=O)Nc1cccc(C)c1`, “inactive”.
On the same count and under the same terms, under `COC(=O)c1ccccc1C(=O)c1ccc(OCCN2CCCCC2)cc1` stands “inactive”; under `CC(C)(C)c1n[nH]c(=S)n(N)c1=O`, “inactive”; under `C=CCCCCCCCCCCCC`, “inactive”.
`C[C@H](CCC(=O)O)[C@H]1CC[C@H]2[C@@H]3C(=O)C[C@@H]4CC(=O)CC[C@]4(C)[C@H]3CC(=O)[C@]12C`: the compound was classed as inactive.
Still for that read-out and setting: under `O=C1c2cccc3c2[C@H](CCC3)CN1[C@@H]1CN2CCC1CC2` stands “inactive”; under `CC(C)=CCOC(=O)c1ccccc1`, “inactive”.
Consider `O=S(O)(O)=S`, for which the fluorescence, % of fluorescent control was -0.0508% [at 3.72 µM] (inactive).
As for `CCCCNC1CC(C)(C)NC(C)(C)C1`, the outcome was inactive.
On to `OC[C@H](Cc1cccc(O)c1)[C@H](CO)Cc1cccc(O)c1`, for which the compound was called inactive.
On the same count and under the same terms, as for `CCOC(=O)[C@H](CCc1ccccc1)N[C@@H](C)C(=O)N1C(=O)N(C)C[C@H]1C(=O)O`, the entry is “inactive”.
With `CCCC/C=C\CCCCCCCCCC=O`, the result was inactive.
Take `COCCOCCOCCOCCO`: the outcome was inactive.
As to `c1ccc2c(c1)ccc1c3ccccc3ccc21`, the result was inactive.
As to `C[Si](C)=O`, the fluorescence, % of fluorescent control was -0.132% [at 9.17 µM] (inactive).
As for `O=C(OCC(COC(=O)c1cccnc1)(COC(=O)c1cccnc1)COC(=O)c1cccnc1)c1cccnc1`, the compound was classed as inactive.
On to `COc1cc(N)ccc1C`, for which the compound was called inactive.
For `CN1C(C)(C)CCCC1(C)C`, the outcome was inactive.
With `COC(=O)CCc1ccc(OCC(O)CNC(C)C)cc1` (stereo not given), the compound was classed as inactive.
For the compound `COC(=O)C1CC(=O)C(C(=O)OC)CC1=O` (stereo not given), the fluorescence, % of fluorescent control was 1.56% [at 3.72 µM] (inactive).
As for `Cc1ccc2c(c1)OCC(=O)CO2`, the result was inactive.
Regarding `O=C(CS(=O)Cc1ccco1)NC/C=C\COc1cc(CN2CCCCC2)ccn1` (stereo not given), the call was inactive.
Regarding `CC1=C(C(=O)O)N2C(=O)[C@@H](NC(=O)[C@H](N)c3ccc(O)cc3)[C@H]2SC1`, the fluorescence, % of fluorescent control was 0.189% [at 18.6 µM] (inactive).
As to `C=Cc1ccccn1`, the outcome was inactive.
For the compound `Cc1cc(NC(=O)C2=C(O)c3ccccc3S(=O)(=O)N2C)no1`, the compound was classed as inactive.
Turning to `CC(=O)NCCCCCC(=O)O`, the compound was classed as inactive.
Consider `Nc1nnc(-c2cccc(Cl)c2Cl)c(N)n1`, for which the compound was classed as inactive.
For `CC(C(=O)O)c1ccc2c(c1)CC(=O)c1ccccc1S2` (stereo not given), the compound was classed as inactive.
